Several values for one entry are separate records, joined by “and”; a condition that tells them apart may be missing. Equal values may be shown once. About 83,000 compounds went through this panel and 20% of them were active in at least one assay; those are over-represented in the sample as a whole.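 A percent growth of 40 corresponds to 60% growth inhibition; 0 means no net growth; -100 means all cells died. Active threshold: below 10.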 Unmarked numbers belong to inactive results. Activity calls are given as the source filed them.

This experiment has as its system HL-60(TB) leukemia. In words: NCI-60 one-dose screen, 48 h (100 = growth as untreated, 0 = no growth, -100 = all killed). The note with it: 10 µM unless noted.
On to `CCn1cnc(C[C@H](NC(=O)[C@H](CCCCNC(=O)Nc2cc(C(F)(F)F)cc(C(F)(F)F)c2)NC(=O)Nc2cc(C(F)(F)F)cc(C(F)(F)F)c2)C(=O)OC)c1`, for which the growth was -48.7% [100 µM] (active).

Turning to `O=C1C[C@@H]2/C(=C(O)\C=C\c3ccccc3)C(=O)C=C[C@@H]2O1`, the growth was 13.3%.

As for `CCO/C=N/C1=C(C#N)C(c2ccc(OC)cc2)c2sc3c(F)cccc3c2O1` (stereo not given), the growth was -9.87% (active).

As to `CSc1nc2sc3c(c2c(=O)n1-c1ccc([N+](=O)[O-])cc1)CCCCC3`, the growth was 97.7%.

For the compound `CC(C)=C1C=C2CC[C@@H]3[C@](C)(CCC[C@@]3(C)C(=O)O)[C@H]2CC1`, the growth was 105%.

Turning to `CC1=C(C(=O)OCC2CCN(C(=O)OC(C)(C)C)CC2)[C@@H](c2cccc(C#N)c2)C2=C(CC(C)(C)CC2=O)N1`, the growth is 16.8%.

`CCN(CC)CCNC(=O)c1cn2ncnc(Oc3ccc(NC(=O)Nc4ccc(Cl)c(C(F)(F)F)c4)c(F)c3)c2c1C`: the growth was -45% (active).

Take `C=C(C)[C@@H]1CC[C@]2(C(=O)O)CC[C@]3(C)[C@H](CC[C@@H]4[C@@]5(C)C[C@@H](Cc6cn(CCO[C@@H]7O[C@H](COC(C)=O)[C@H](OC(C)=O)[C@H](OC(C)=O)[C@H]7OC(C)=O)nn6)[C@H](O)C(C)(C)[C@@H]5CC[C@]43C)[C@@H]12`: the growth is 37.9%.

For the compound `CCOC(=O)c1cn2c3c(cc(F)cc3c1=O)C(CC)c1ccccc1C2` (stereo not given), the growth is 94.9%.

Consider `Cc1ccc(CNc2ccc(Cl)cc2NCc2ccc(C)c(O)c2)cc1O`, for which the growth is 8.41% (active).

As to `Cn1c([N+](=O)[O-])cnc1/C=C1\Oc2ccc(Cl)cc2C1=O`, the growth is -2.57% (active).

Turning to `N#CC1=C(/N=C/c2ccccc2)Oc2c(ccc3ccccc23)C1c1ccccc1` (stereo not given), the growth is 0.269% (active).

As for `Cc1cs/c(=N\NC(=O)c2cc(-c3cc4ccccc4o3)nn2-c2ccccc2)n1-c1ccccc1`, the growth was 109%.

On to `CCOC(=O)/C=C/c1cc2cc(-c3csc4ccccc34)ccc2[nH]1`, for which the growth is 32.1%.

Regarding `O=C(Nc1ccc(-c2nc(N3CCOCC3)c3cccn3n2)cc1)Nc1cccnc1`, the growth is 12%.

Turning to `COc1ccc(-c2cc(-c3ccc(Cl)cc3)c(C#N)c(=O)n2CCCCC(=O)Nc2ccccc2N)cc1`, the growth was 3.34% (active).

On to `CCOC(=O)C1=C(C)n2nc(CC#N)c(C#N)c2NC1c1ccc(Cl)cc1` (stereo not given), for which the growth is 105%.

In the case of `CCOC(=O)[C@]1(Br)CC[C@@]1(Br)C(=O)OCC`, the growth is 47.7%.

`O=C(Nc1ccc(C(=O)O)c(O)c1)c1ccccc1`: the growth is 99% and 105%.

Turning to `NC(=O)CSSCC(N)=O`, the growth was 9.36% (active).

For the compound `Nc1n[nH]c2cccc(C#Cc3cccc(NC(=O)c4cccc(C(F)(F)F)c4)c3)c12`, the growth is 9.22% (active).

Regarding `CC(C)(C)c1ccc(O)c(CNC2CCCCC2)c1`, the growth is 74.8% and 77.1%.

`COc1ccc(-c2cc(-c3ccc(Cl)cc3)nc(SCCCCCCC(=O)NO)n2)cc1OC`: the growth was 19%.

`COc1ccc(CN2c3ccccc3Sc3ccccc32)cc1O`: the growth was 21.1%.

Take `CCOC(=O)c1c(C)oc2ncnc(N3CCN(C(=S)Nc4ccccc4)CC3)c12`: the growth was 94.7%.

Take `O=C(Nc1ccc(N2CCNCC2)cc1)c1[nH]ncc1Nc1cc(C2CC2)ncn1`: the growth was 67.9%.

Turning to `O=c1ssc(Cl)c1-c1ccccc1`, the growth is 48%.

As for `O=C1Nc2c(c(=O)n(-c3ccccc3)c3ccccc23)C(c2ccc(Cl)cc2)N1` (stereo not given), the growth was 108%.

Take `COc1cccc(-c2nc3occn3c2-c2ccnc(NCCCNS(=O)(=O)c3cccc(F)c3)n2)c1`: the growth was 112%.

For `COc1cc(-c2c3c(c(Br)n2Cc2ccccc2)-c2nc(N)sc2CC3)cc(OC)c1OC`, the growth was 68.4%.

For `CCSc1nc(NC)c2cc(-c3ccc(C(F)(F)F)cc3)ccc2n1`, the growth was 98.3%.

For the compound `CCN1c2ccccc2C(Cl)(c2ccc(N(C)C)cc2)c2ccccc21`, the growth is 14%.

On to `O=C(Nc1cc(Cl)ccc1O)c1ccc(Nc2ccnc(C(F)(F)F)c2)cc1`, for which the growth is -11% (active).

As for `CCCCCCCOc1cccc(/C=C2\N=C3SCCCN3C2=O)c1`, the growth is 65%.

For the compound `CCOC(=O)c1cc(-c2ccc([N+](=O)[O-])cc2)n(-c2ccc(C(=O)O)c(O)c2)c1C`, the growth was 31%.

With `COc1ccc2c(c1)sc1nc(-c3ccc(N(C)C)cc3)cn12`, the growth was 65.4%.

For the compound `O=C(CN1C(=O)S/C(=C\C(Cl)=C\c2ccccc2)C1=O)NCCc1ccc(O)cc1`, the growth was 3.33% (active).

For `COc1ccc([N+](=O)[O-])c(C(=O)O)c1`, the growth was 111%.

Consider `Cn1c(=O)[nH]c(=O)c2nc(CCC(=O)NCCC(=O)O)c(=O)[nH]c21`, for which the growth is 101%.

Turning to `O=[N+]([O-])c1cccc2ccc(N/N=C/c3ccccc3O)nc12`, the growth is 40.7% and 50.5%.
